Results on seven compounds are retold here after PubChem BioAssay (NCI).

Some test systems named below: 786-0 renal; MALME-3M melanoma; UACC-257 melanoma; SK-MEL-2 melanoma; EKVX NSCLC; SN12C renal; TK-10 renal; ACHN renal; CAKI-1 renal; A498 renal; RPMI-8226 leukemia; OVCAR-8 ovarian; OVCAR-4 ovarian; SK-OV-3 ovarian; IGROV1 ovarian; OVCAR-3 ovarian; BT-549 breast; MDA-MB-435 melanoma; HCT-116 colon; HCC-2998 colon.
Experiment in all cases: NCI-60 one-dose screen, 48 h (100 = growth as untreated, 0 = no growth, -100 = all killed)
What all share (details): 10 µM

The panel holds about 83,000 compounds, 20% with a hit somewhere; the sample as a whole holds those more often.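 A percent growth of 40 corresponds to 60% growth inhibition; 0 means no net growth; -100 means all cells died. Active threshold: below 10.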 Values without a mark were called inactive. Active and inactive are the calls of the source.

Consider `O=C(/C=C/c1ccc(Br)cc1)c1nc2ccccc2n1Cc1ccc(Br)cc1`, for which the growth is -81.3% (active) with 786-0 renal; -42.9% (active) in the test on MALME-3M melanoma; -4.85% (active) in the test with UACC-257 melanoma; 2.53% (active) in the test with SK-MEL-2 melanoma; 1.19% (active) in the test on EKVX NSCLC; 8.28% (active) with SN12C renal. Also, the growth with TK-10 renal is 23.8%; in the test with ACHN renal it was -38.2% (active); in the test with CAKI-1 renal, 16%; with A498 renal it was 82.7%; in the test on RPMI-8226 leukemia, -9.14% (active); in the test with OVCAR-8 ovarian, -18% (active). Also, the growth in the test with OVCAR-4 ovarian was 35.5%; in the test with SK-OV-3 ovarian, 79.1%; in the test with IGROV1 ovarian, -18% (active); with OVCAR-3 ovarian, -46.9% (active); in the test with BT-549 breast, -66.2% (active); in the test with MDA-MB-435 melanoma, -38.5% (active). For the same compound, the growth with HCT-116 colon was -80.9% (active); in the test with HCC-2998 colon it was -89.6% (active).
Turning to `C[C@H]1[C@H](OC(=O)CCC(=O)N(CCCc2cn(-c3ccc(CN4CCOCC4)cc3)nn2)CCNc2ccnc3cc(Cl)ccc23)O[C@@H]2OC3(C)CC[C@H]4[C@H](C)CC[C@@H]1[C@@]24OO3`, the growth is -65% (active) in the test with 786-0 renal; -90% (active) in the test on MALME-3M melanoma; -69.8% (active) with UACC-257 melanoma; 44.2% in the test with SK-MEL-2 melanoma; 49% in the test on EKVX NSCLC; 23.2% with SN12C renal. Also, the growth with TK-10 renal is 48.8%; in the test with ACHN renal, 23.1%; in the test on CAKI-1 renal, 21.4%; in the test on A498 renal, 93.6%; in the test on RPMI-8226 leukemia, 3.71% (active); with OVCAR-8 ovarian, 19.4%. For the same compound, the growth with OVCAR-4 ovarian is 45.9%; in the test with SK-OV-3 ovarian, 74.2%; in the test with IGROV1 ovarian it was 38%; in the test with OVCAR-3 ovarian, 38.3%; in the test on BT-549 breast it was 5.43% (active); in the test on MDA-MB-435 melanoma, 18.4%. For the same compound, the growth with HCT-116 colon was -8.13% (active); in the test on HCC-2998 colon, 40.1%.
Consider `Cc1ccc2[nH]c(=S)n(-c3ccc(F)cc3)c(=O)c2c1`, for which the growth with 786-0 renal is 91.4%; in the test on MALME-3M melanoma, 96.4%; in the test with UACC-257 melanoma it was 104%; with SK-MEL-2 melanoma, 105%; with EKVX NSCLC, 95.1%; in the test with SN12C renal, 92.2%. For the same compound, the growth in the test on TK-10 renal was 102%; in the test with ACHN renal, 101%; in the test on CAKI-1 renal, 97.3%; in the test on A498 renal, 98.3%; in the test on RPMI-8226 leukemia, 91.5%; in the test on OVCAR-8 ovarian it was 103%. The growth with OVCAR-4 ovarian is 104%; in the test with SK-OV-3 ovarian, 122%; in the test with IGROV1 ovarian, 106%; with OVCAR-3 ovarian, 114%; in the test on BT-549 breast it was 93.7%; with MDA-MB-435 melanoma it was 104%. Also, the growth in the test with HCT-116 colon was 96.3%; in the test on HCC-2998 colon, 111%.
As to `C#CCCCN(CCNc1ccnc2cc(Cl)ccc12)C(=O)CCC(=O)O[C@@H]1O[C@@H]2OC3(C)CC[C@H]4[C@H](C)CC[C@@H]([C@H]1C)[C@@]24OO3`, the growth is 46.9% in the test with 786-0 renal; 20.3% with MALME-3M melanoma; 29.3% in the test on UACC-257 melanoma; 43.9% in the test with SK-MEL-2 melanoma; 42.3% in the test on EKVX NSCLC; 36.1% in the test on SN12C renal. Further, the growth in the test with TK-10 renal was 50.1%; in the test with ACHN renal, 29.4%; with CAKI-1 renal, 41.4%; in the test with A498 renal, 96%; in the test with RPMI-8226 leukemia, 24.9%; with OVCAR-8 ovarian it was 17%. Moreover, the growth with OVCAR-4 ovarian was 41.3%; in the test with SK-OV-3 ovarian it was 79.3%; with IGROV1 ovarian, 41.1%; in the test on OVCAR-3 ovarian it was 25.7%; in the test on BT-549 breast, 37.3%; in the test with MDA-MB-435 melanoma it was 21.2%. Also, the figures for the growth with HCT-116 colon and in the test with HCC-2998 colon were 19.4% and 20.7%, respectively.
`C=CC[Se]C(=O)c1cncc(C(=O)[Se]CC=C)c1`: the growth was -97.3% (active) with 786-0 renal; -67% (active) with MALME-3M melanoma; -75% (active) in the test with UACC-257 melanoma; -54.1% (active) with SK-MEL-2 melanoma; -97.9% (active) in the test on EKVX NSCLC; -95.6% (active) with SN12C renal. Besides, the growth in the test with TK-10 renal is -20.3% (active); with ACHN renal, -12.9% (active); with CAKI-1 renal it was -8.92% (active); in the test with A498 renal, 29.9%; with RPMI-8226 leukemia, -42.2% (active); in the test with OVCAR-8 ovarian, -87.3% (active). In addition, the growth with OVCAR-4 ovarian is -62.8% (active); in the test on SK-OV-3 ovarian, -92.2% (active); in the test on IGROV1 ovarian it was -92% (active); in the test with OVCAR-3 ovarian it was -89.5% (active); with BT-549 breast it was -94.9% (active); in the test with MDA-MB-435 melanoma, -62.9% (active). Also, the values for the growth in the test with HCT-116 colon and in the test with HCC-2998 colon were -86.4% (active) and -92.6% (active), respectively.
Take `COc1cc2cc(C(=O)N3C[C@@H](CCl)c4c3cc(OC(=O)N3CCN(C)[C@@H]5CSSC[C@@H]53)c3ccccc43)[nH]c2c(OC)c1OC`: the growth was -9.47% (active) in the test with 786-0 renal; -70.3% (active) in the test on MALME-3M melanoma; -15.4% (active) in the test with UACC-257 melanoma; -89% (active) with SK-MEL-2 melanoma; -56.1% (active) with EKVX NSCLC; -44.6% (active) in the test with SN12C renal. The growth in the test with TK-10 renal is 13.8%; with ACHN renal, -41.3% (active); in the test on CAKI-1 renal, -0.707% (active); in the test on A498 renal, -22.4% (active); in the test on RPMI-8226 leukemia, -20.4% (active); in the test with OVCAR-8 ovarian, -3.43% (active). Further, the growth is -6.86% (active) with OVCAR-4 ovarian; -6.59% (active) with SK-OV-3 ovarian; 7.55% (active) in the test with IGROV1 ovarian; -15.8% (active) with OVCAR-3 ovarian; -82.6% (active) with BT-549 breast; -86.8% (active) in the test on MDA-MB-435 melanoma. For the same compound, the growth with HCT-116 colon was 5.27% (active); in the test with HCC-2998 colon, -53.8% (active).
With `CCC[Se]C(=O)c1ccc(C(=O)[Se]CCC)s1`, the growth in the test on 786-0 renal was 2.15% (active); in the test on MALME-3M melanoma, -82.4% (active); with UACC-257 melanoma, -53.7% (active); in the test with SK-MEL-2 melanoma it was -24.1% (active); in the test on EKVX NSCLC it was -79.7% (active); in the test on SN12C renal, -75% (active). For the same compound, the growth was -79.8% (active) with TK-10 renal; -63.3% (active) in the test with ACHN renal; -78.1% (active) in the test with CAKI-1 renal; -64.9% (active) in the test with A498 renal; -5.8% (active) in the test on RPMI-8226 leukemia; -51.1% (active) in the test with OVCAR-8 ovarian. Also, the growth with OVCAR-4 ovarian was 55.6%; in the test with SK-OV-3 ovarian, -31.1% (active); in the test with IGROV1 ovarian it was -67.3% (active); in the test with OVCAR-3 ovarian, -47.6% (active); in the test on BT-549 breast it was -86.4% (active); in the test with MDA-MB-435 melanoma it was -61% (active). The figures for the growth in the test with HCT-116 colon and in the test with HCC-2998 colon were -56% (active) and -8.78% (active), respectively.
